Activity calls are given as the source filed them. How the source made its calls: active means hit-call score of the fitted dose curve at least 0.9, where 1 is the maximum; inactive means score below 0.9.
Assay: ATG_E_Box_CIS: Attagene CIS-FACTORIAL HepG2 Assay for human Enhancer Box (E-box) (AID 2282936)
Conditions: HepG2 E-box cis-reporter transcription, actives raise or lower the signal
Method: ATG_CIS is a cell-based, multiplexed-readout assay that uses HepG2, a human liver cell line, with measurements taken at 24 hours after chemical dosing in a 24-well plate.ATG_E_Box_CIS is one of 52 assay component(s) measured or calculated from the ATG_CIS assay. It is designed to make measurements of mRNA induction, a form of inducible reporter, as detected with fluorescence intensity signals by Reverse transcription polymerase chain reaction (RT-PCR) and Capillary electrophoresis technology.Data from the assay component ATG_E_Box_CIS was analyzed into 1 assay endpoint. This assay endpoint, ATG_E_Box_CIS, was analyzed with bidirectional fitting relative to DMSO as the negative control and baseline of activity. Using a type of inducible reporter, measures of mRNA for gain or loss-of-signal activity can be used to understand the reporter gene at the transcription factor-level as they relate to the gene USF1. Furthermore, this assay endpoint can be referred to as a primary readout, because this assay has produced multiple assay endpoints where this one serves a reporter gene function. To generalize the intended target to other relatable targets, this assay endpoint is annotated to the dna binding intended target family, where the subfamily is basic helix-loop-helix protein.
Human liver HepG2 cells are transiently transfected with multiple reporter transcription units (MRTUs) in 6-well plates using FuGene 6 reagent (Roche; 3 ml FuGene/1 mg DNA). The MRTU constructs are regulated by a cis-regulating element (promoter). […] A major difference between the CIS and TRANS system is that in CIS activities of endogenous TFs are measured, whereas the TRANS assay evaluates changes in activities of exogenous, chimeric NR-Gal4 proteins. […] At the end of 24 hour incubation, total RNA was isolated using TriZol reagent (Invitrogen). The isolated RNA is then reverse-transcribed using oligo(dT) primer and Mo-MLV reverse transcriptase (Invitrogen) with DNAse I (Ambion) treatment for 30 min. The one-tenth of the produced cDNA was amplified by PCR using Taq DNA polymerase (Invitrogen) and two reporter sequence-specific primers. The PCR products were fluorescently labeled by primer extension with 6-arboxyfluorescein (6-FAM) 5'-labeled reporter sequence-specific primer (2 min at 95 C, 20 s at 68 C and 10 min at 72 C) and these products were digested with 5U of HpaI (New England Biolabs) for 2h at 37 C. The fragments were purified using Qiaquick PCR columns (Qiagen), analyzed on an ABI 3130xL genetic analyzer (Applied Biosystems) with peak positions identified by using a set of X-rhodamine (ROX)-labeled MapMarker1000 molecular weight standards (BioVentures). The raw capillary electrophoresis data was processed using Attagraph software (Attagene).

Row | SMILES | outcome | AC50
1 | COc1ccccc1C=O | inactive | 
2 | NS(=O)(=O)C(F)(F)C(F)(F)C(F)(F)C(F)(F)C(F)(F)C(F)(F)F | inactive | 
3 | CCN(CC)c1ccc(C=O)cc1 | inactive | 
4 | C=CCOC(=O)CC(C)C | inactive | 
5 | C[Si](Cl)(Cl)CCC(F)(F)C(F)(F)C(F)(F)C(F)(F)C(F)(F)C(F)(F)F | inactive | 
6 | O=c1[nH]cccc1O | inactive | 
7 | CCC(=O)OC(C)c1ccccc1 (stereo not given) | inactive | 
8 | CCOC(=O)C1CC(=O)C(=C(O)C2CC2)C(=O)C1 (stereo not given) | inactive | 
9 | O=C1C=CC(=O)N1c1ccccc1 | inactive | 
10 | O=C1c2c(O)ccc(Nc3ccc(CCO)cc3)c2C(=O)c2c([N+](=O)[O-])ccc(O)c21 | inactive | 
11 | CSc1ccc(Cl)cc1 | inactive | 
12 | CN(C)C(C)(C)CO | inactive | 
13 | CCCCCCCCCCCC(=O)Cl | inactive | 
14 | Cc1ccc(S(=O)(=O)C(I)I)cc1 |  | 24.3 µM (active)
15 | CCC(Cc1c(I)cc(I)c(N)c1I)C(=O)O (stereo not given) | inactive | 
16 | CCOC(C=C(C)CCC=C(C)C)OCC | inactive | 
17 | Nc1c(Br)cc([N+](=O)[O-])cc1Br | inactive | 
18 | O=C1c2ccccc2C(=O)c2c(Cl)cccc21 | inactive | 
19 | Cc1ccc(O)c(-n2nc3ccccc3n2)c1 | inactive | 
20 | Cc1ccc(O)cn1 | inactive | 

Row | SMILES | outcome | AC50
21 | OCCCCl | inactive | 
22 | C=C(C)C(=O)OCC(F)(F)C(F)(F)C(F)(F)C(F)F | inactive | 
23 | O=C(O)C(F)(F)OC(F)(F)C(F)(F)OC(F)(F)C(F)(F)OC(F)(F)F | inactive | 
24 | CC(=O)C=O | inactive | 
25 | O=C(O)CCC(F)(F)C(F)(F)C(F)(F)C(F)(F)C(F)(F)C(F)(F)C(F)(F)F | inactive | 
26 | CC(C)(C)C(=O)C1C(=O)c2ccccc2C1=O | inactive | 
27 | CCOCN(C(=O)CS(=O)(=O)O)c1c(C)cccc1CC | inactive | 
28 | CCN(CC)c1ccc(N=Nc2ccccc2)cc1 |  | 20.9 µM (active)
29 | O=C(O)C(F)(F)C(F)(F)C(F)(F)OC(F)(F)F | inactive | 
30 | Cc1ccc2c(c1)OCC(=O)CO2 | inactive | 
31 | CCOC(OCC)OCC | inactive | 
32 | CCCCOC(=O)C(C)O (stereo not given) | inactive | 
33 | CC1=CC2C3C=CC(C3)C2C1C (stereo not given) | inactive | 
34 | O=C1C=CC(=O)N1c1ccc(Cc2ccc(N3C(=O)C=CC3=O)cc2)cc1 |  | 44.9 µM (active)
35 | OCC(O)CC(F)(F)C(F)(F)C(F)(F)C(F)(F)C(F)(F)C(F)(F)C(F)(F)C(F)(F)F (stereo not given) | inactive | 
36 | CC(=O)c1ccccc1N | inactive | 
37 | C=C(C)CCCC | inactive | 
38 | O=C=NCc1cccc(CN=C=O)c1 | inactive | 
39 | CCN(CC)c1ccc2c(c1)Oc1cc(N(CC)CC)ccc1C21OC(=O)c2ccccc21 | inactive | 
40 | CCN=c1cc2oc3cc(NCC)c(C)cc3c(-c3ccccc3C(=O)OCC)c-2cc1C |  | 11.1 µM (active)

— PubChem BioAssay (EPA / NIEHS)
